Records with an inconclusive call do not appear. Active and inactive are the calls of the source.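 The calls were made as follows, unless noted: active = efflux inhibition above 0.42, the validation set average plus 4 SD; inconclusive = no clear call, values can overlap the other calls; inactive = the rest.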
Experiments:
[1] = rapamycin-like changes in RPL19A-GFP expression – cell-based, S. cerevisiae, multiplex flow cytometry, primary screen (AID 1862; in the data active = percent of DMSO control GFP below about 86%;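 also: lower values mimic rapamycin by blocking the RPL19A rise seen in DMSO cells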); details: S. cerevisiae RPL19A-GFP strain, flow cytometry fluorescence, 3 h; at 10 µM; stronger effect = lower value
[2] = TOR pathway GLN3 branch reporter MEP2-GFP changes – S. cerevisiae, multiplex flow cytometry, primary screen (AID 1867;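 active = GFP response, as percent of the DMSO control, above the screen-wide mean plus 3 SD, about 139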;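 also: median GFP channel fluorescence of barcode-gated MEP2-GFP cells measured by flow cytometry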); details: S. cerevisiae MEP2-GFP strain, 3 h, at 10 µM, stronger effect = higher value, 100% means same as DMSO wells
[3] = TOR pathway RTG branch CIT2 reporter changes – S. cerevisiae, GFP fusion, multiplex flow cytometry, primary screen (AID 1870;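 active = percent response above a set limit, the screen-wide mean plus 3 SD, cut at about 130% in these data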;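 also: barcoded CIT2-GFP strain pooled with four other GFP strains with rapamycin as positive control; median GFP fluorescence per well over plate mean of DMSO wells so 100% = DMSO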); details: S. cerevisiae CIT2-GFP expression, 3 h, at 10 µM, stronger effect = higher value
[4] = TOR pathway LAP4-GFP level changes – S. cerevisiae, multiplex flow cytometry, primary screen (AID 1873;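 active = GFP signal, as percent of the solvent control, above the screen mean plus 3 SD, about 149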); details: S. cerevisiae LAP4-GFP expression, 3 h, at 10 µM, stronger effect = higher value
[5] = yeast AGP1-GFP level changes, GLN3 branch – cell-based, multiplex flow cytometry, S. cerevisiae, primary screen (AID 1887;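 active = GFP signal above the screen-wide mean plus 3 SD, that is over about 124.5% of the solvent control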;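 also: AGP1-GFP fusion strain of S. cerevisiae within a five-strain barcoded multiplex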); details: 3 h, at 10 µM, stronger effect = higher value
[6] = reduced mouse 2C T cell binding to pMHC/ICAM-1 vesicles – MLPCN validation set, flow cytometry, LFA-1/ICAM-1 modulator project, pilot screen (AID 2523;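 active = response below a set limit, under 55% cells CD8-positive and vesicle-bound, and CD8 cells' 90th-percentile brightness under 279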;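 as to vesicle binding response: mean PE anti-B7-1 fluorescence of CD8+ cells relative to row control; 100% = QL9-loaded vesicles with DMSO vehicle in the same plate row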); details: 2C mouse CD8+ T cells, at 7 µM, stronger effect = lower value; double positive events: measured here: CD8+/vesicle+ event percentage
[7] = target: Integrin beta-1 (Homo sapiens) + Integrin alpha-4 (Homo sapiens) (UniProt P13612+P05556); experiment: alpha4beta1 integrin LIBS antibody binding reduction – U937 cells, HUTS-21 mAb, flow cytometry, validation set, VLA-4 allosteric modulator project, pilot screen (AID 2674;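 active = inhibition above 50%, about 3 SD of the validation set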;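 also: antibody binding induced by the VLA-4 ligand LDV present at three times its Kd; 0% = LDV ligand with antibody and no compound and 100% = antibody without LDV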); details: HUTS-21 LIBS mAb binding, at 6.7 µM, stronger effect = higher value, binding induced by LDV ligand
Sequence of Integrin beta-1 (Homo sapiens) + Integrin alpha-4 (Homo sapiens) (P05556 whole entry, looked up): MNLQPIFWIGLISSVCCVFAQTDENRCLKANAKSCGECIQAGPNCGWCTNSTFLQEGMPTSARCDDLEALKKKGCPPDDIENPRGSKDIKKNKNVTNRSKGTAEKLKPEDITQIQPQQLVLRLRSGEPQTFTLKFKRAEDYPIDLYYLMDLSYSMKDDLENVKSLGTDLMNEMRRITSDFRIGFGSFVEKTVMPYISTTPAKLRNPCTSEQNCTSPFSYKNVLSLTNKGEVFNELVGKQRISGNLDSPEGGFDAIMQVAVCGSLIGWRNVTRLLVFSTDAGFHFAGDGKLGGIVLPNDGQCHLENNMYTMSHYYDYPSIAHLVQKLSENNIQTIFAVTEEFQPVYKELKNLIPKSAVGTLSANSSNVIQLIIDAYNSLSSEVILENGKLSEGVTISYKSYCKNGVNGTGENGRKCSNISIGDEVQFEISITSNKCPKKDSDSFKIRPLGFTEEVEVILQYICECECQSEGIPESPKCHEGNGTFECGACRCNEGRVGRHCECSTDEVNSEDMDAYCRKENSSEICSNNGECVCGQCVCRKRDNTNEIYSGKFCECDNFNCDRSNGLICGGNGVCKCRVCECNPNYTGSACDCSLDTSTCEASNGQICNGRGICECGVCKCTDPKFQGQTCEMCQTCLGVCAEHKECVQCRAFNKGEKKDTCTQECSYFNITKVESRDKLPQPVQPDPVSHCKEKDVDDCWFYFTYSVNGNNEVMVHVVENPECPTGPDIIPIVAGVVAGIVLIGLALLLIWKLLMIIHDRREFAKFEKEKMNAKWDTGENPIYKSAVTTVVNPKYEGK
Sequence of Integrin beta-1 (Homo sapiens) + Integrin alpha-4 (Homo sapiens) (P13612 whole entry, looked up): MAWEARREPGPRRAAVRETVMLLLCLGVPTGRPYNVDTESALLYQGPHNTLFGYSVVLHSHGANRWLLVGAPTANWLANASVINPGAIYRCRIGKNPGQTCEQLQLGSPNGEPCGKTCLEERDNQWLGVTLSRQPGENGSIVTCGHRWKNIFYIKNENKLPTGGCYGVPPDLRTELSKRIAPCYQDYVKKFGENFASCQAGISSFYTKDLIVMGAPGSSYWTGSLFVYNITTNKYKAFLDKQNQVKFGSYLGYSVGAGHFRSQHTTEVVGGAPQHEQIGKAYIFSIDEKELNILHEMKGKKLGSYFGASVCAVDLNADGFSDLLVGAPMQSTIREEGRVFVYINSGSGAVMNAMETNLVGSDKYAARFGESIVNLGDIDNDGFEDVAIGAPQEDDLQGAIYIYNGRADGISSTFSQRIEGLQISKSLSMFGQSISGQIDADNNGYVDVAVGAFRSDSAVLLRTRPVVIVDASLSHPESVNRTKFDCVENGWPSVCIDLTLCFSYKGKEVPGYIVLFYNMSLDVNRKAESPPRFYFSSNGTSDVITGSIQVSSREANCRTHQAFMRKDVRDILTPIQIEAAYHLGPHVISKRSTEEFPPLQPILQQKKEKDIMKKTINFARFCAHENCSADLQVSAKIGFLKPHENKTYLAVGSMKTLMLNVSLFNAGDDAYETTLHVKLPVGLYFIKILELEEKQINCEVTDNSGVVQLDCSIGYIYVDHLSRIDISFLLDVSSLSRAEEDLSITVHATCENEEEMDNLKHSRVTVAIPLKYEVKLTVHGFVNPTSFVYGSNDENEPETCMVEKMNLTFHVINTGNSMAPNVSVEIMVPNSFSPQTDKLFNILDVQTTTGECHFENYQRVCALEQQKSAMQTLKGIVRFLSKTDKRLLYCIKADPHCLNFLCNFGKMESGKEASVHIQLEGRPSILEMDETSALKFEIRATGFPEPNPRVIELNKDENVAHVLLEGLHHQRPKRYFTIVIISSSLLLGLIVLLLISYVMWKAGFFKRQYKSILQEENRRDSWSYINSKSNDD

[8] = calorie-restriction mimetic ROS inhibitors, yeast – validation compound set, pilot screen (AID 2706;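 active = superoxide response below 65% of plate, a cut near 3 SD across the whole screen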;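 also: yeast exposed to compound for one week at 30 degrees C before staining; 100% = mean of all compound wells on the same plate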); details: S. cerevisiae aging, superoxide DHE fluorescence; at 10 µM, stronger effect = lower value
[9] = target: Beta-adrenergic receptor kinase 1 (Homo sapiens) (UniProt P25098); experiment: GRK2 binders displacing RNA aptamer, biochemical, validation, human GRK2, bead flow cytometry (AID 488806;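 active = aptamer binding inhibition above 30%, about 3 SD of noise from non-fluorescent compounds; inactive = inhibition at or below 30%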); details: bead-bound GRK2, FAM-aptamer displacement, at 10 µM, stronger effect = higher value
Sequence of Beta-adrenergic receptor kinase 1 (Homo sapiens) (P25098 whole entry, looked up): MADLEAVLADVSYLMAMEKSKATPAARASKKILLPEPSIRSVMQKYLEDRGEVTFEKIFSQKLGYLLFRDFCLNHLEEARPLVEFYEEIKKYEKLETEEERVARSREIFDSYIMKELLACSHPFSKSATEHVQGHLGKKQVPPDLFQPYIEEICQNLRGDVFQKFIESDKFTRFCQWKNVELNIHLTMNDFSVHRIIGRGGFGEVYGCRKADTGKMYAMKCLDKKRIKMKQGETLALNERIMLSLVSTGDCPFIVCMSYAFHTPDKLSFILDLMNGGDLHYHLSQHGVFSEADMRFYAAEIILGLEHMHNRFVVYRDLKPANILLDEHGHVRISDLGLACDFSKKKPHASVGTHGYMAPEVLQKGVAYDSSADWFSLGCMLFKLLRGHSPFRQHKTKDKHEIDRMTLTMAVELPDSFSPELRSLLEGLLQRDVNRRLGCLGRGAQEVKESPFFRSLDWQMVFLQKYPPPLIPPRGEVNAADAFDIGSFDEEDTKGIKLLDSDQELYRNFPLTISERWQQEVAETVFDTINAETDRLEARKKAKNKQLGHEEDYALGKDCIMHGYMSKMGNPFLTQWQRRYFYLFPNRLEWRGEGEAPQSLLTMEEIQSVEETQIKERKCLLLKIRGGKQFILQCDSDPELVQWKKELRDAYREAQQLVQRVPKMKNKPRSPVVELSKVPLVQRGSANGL

[10] = target: AP-2 complex subunit beta (Homo sapiens) (UniProt P63010); experiment: beta-arrestin/AP2 interaction blockers – biochemical, validation set, GST-AP2 beads, flow cytometry, pilot screen (AID 504541;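 active = inhibition above 54%, about 3 SD of non-fluorescent compounds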;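 also: AP2 carries R879A mutation and is captured from E. coli lysate; bead-bound FITC arrestin peptide fluorescence measuring arrestin peptide binding to AP2; 0% = DMSO wells and 100% = excess unlabeled arrestin peptide control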); details: FITC arrestin peptide, at 10 µM, stronger effect = higher value, AP2 beta2 appendage fragment, R879A mutant
Sequence of AP-2 complex subunit beta (Homo sapiens) (P63010 whole entry, looked up, the tested form may be a part, one chain of several): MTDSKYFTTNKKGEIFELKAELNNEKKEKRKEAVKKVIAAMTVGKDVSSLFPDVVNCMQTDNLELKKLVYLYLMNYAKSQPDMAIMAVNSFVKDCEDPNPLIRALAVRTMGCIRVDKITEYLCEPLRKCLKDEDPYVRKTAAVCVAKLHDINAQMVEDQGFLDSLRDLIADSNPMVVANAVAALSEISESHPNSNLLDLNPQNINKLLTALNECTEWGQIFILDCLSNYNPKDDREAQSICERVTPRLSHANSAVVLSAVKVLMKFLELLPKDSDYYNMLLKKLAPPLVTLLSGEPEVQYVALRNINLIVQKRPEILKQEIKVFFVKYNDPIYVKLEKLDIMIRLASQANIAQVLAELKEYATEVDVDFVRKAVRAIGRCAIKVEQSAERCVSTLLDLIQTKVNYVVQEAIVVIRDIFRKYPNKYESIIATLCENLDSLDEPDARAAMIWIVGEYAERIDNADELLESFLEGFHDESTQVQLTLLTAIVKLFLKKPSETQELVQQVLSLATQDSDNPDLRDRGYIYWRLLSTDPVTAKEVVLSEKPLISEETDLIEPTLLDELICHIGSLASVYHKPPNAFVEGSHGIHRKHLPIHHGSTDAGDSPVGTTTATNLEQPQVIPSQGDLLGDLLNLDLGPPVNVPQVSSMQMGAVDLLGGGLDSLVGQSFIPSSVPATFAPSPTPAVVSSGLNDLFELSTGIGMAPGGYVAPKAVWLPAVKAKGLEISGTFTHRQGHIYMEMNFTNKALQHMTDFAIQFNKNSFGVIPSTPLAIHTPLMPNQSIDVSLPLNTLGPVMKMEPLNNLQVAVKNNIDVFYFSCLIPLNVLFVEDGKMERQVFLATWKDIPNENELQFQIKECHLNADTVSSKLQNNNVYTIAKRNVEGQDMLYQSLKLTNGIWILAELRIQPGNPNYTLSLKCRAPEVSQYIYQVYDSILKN

[11] = cytosolic pH regulators acting via V-ATPase – S. cerevisiae, pHLuorin, HTS validation (AID 504600; in the data active = response above about 15%;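 also: plate controls were DMSO for no effect and reference compound for full effect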); details: V-ATPase proton transport, at 10 µM, stronger effect = higher value
[12] = tested on: anti-desmoglein-3 scFv antibody binding to human DSG3; experiment: blockers of pathogenic pemphigus antibody–desmoglein-3 binding – biochemical, validation compound set, bead-based, flow cytometry, pilot screen (AID 588368;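 active = binding below the plate cutoff, the plate median minus 3 SD, with a reading above zero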;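 also: signal is the median channel fluorescence of bead-bound GFP antibody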); details: Protein G beads, DSG3-Fc, scFv-GFP binding, at 10 µM, stronger effect = lower value
[13] = Nile Red efflux blockade in pump-expressing yeast – validation compound set, multiplex, phenotypic, pilot screen (AID 588506);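 also: Nile Red retained in cells so higher fluorescence means more efflux inhibition; 0 = negative control wells and 1 = enniatin B 25 µM full block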; details: S. cerevisiae pump-expressing triplex, Nile Red efflux flow cytometry; at 10 µM; stronger effect = higher value; the pumps come from Candida albicans
[14] = target: ATP-binding cassette sub-family B member 6 (Homo sapiens) (UniProt Q9NP58); experiment: blockers of ABCB6-driven porphyrin uptake – K562-ABCB6 cells, flow cytometry, validation set, pilot screen (AID 588550;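 active = inhibition above the screen-wide mean plus 3 SD, about 51%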;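 also: 0% = DMSO wells and 100% = benzethonium chloride 70 µM positive control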); details: K562-ABCB6 porphyrin accumulation, 1 h, at 10 µM, stronger effect = higher value
Sequence of ATP-binding cassette sub-family B member 6 (Homo sapiens) (Q9NP58 whole entry, looked up): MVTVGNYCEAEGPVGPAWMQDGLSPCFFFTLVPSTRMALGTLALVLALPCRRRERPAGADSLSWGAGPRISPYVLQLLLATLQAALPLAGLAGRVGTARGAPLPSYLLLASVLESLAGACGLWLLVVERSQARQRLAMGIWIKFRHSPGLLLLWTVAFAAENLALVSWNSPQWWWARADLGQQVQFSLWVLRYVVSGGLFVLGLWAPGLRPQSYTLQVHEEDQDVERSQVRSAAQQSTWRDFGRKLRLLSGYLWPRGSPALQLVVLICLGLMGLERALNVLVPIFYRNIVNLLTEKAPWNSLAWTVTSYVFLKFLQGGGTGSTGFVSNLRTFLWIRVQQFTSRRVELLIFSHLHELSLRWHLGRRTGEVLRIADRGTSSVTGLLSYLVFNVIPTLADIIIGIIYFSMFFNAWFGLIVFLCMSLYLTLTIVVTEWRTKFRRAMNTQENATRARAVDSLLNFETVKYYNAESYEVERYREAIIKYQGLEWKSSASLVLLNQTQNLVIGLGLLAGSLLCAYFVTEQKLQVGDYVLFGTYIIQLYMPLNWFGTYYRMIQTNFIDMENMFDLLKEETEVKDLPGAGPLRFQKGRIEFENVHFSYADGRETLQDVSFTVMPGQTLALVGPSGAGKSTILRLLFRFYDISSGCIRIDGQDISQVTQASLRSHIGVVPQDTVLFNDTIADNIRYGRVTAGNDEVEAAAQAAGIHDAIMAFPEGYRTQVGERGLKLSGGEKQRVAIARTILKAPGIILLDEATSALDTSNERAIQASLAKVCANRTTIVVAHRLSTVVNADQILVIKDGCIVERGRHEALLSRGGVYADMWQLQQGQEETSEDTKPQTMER

[15] = AML differentiation inducers, ER-HoxA9 marrow cells – cell-based, GFP/MAC1 double positive, flow cytometry, validation set, primary screen (AID 588685;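 active = differentiation response of at least 50%, scaled between solvent and reference control, from cells with both markers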;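 also: compound exposure lasts four days before antibody staining and flow analysis; 0% = DMSO wells and 100% = 5 µM fulvestrant positive control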); details: stronger effect = higher value, normalized: vehicle 0, fulvestrant 100

SMILES | percent of DMSO control GFP [1] | GFP response vs DMSO [2] | percent response of DMSO control [3] | GFP response vs DMSO [4] | GFP response, % of DMSO [5] | double positive events [6] | vesicle binding response [6] | inhibition [7] | superoxide response (% of plate) [8] | aptamer binding inhibition [9] | inhibition [10] | response [11] | binding (% of control) [12] | efflux inhibition (fraction of control) [13] | inhibition [14] | differentiation response [15]
CCOc1ccc(NC(=O)N[C@@H](CCSC)C(=O)OC)cc1 | 105% (inactive) | 106% (inactive) | 104% (inactive) | 96.4% (inactive) | 105% (inactive) | 52.6% | 164% (inactive) | 5.36% (inactive) | 117% (inactive) | 1% (inactive) | 5.32% (inactive) | 4.65% (inactive) | 98.5% (inactive) | -0.47 (inactive) | 6% (inactive) | 9.49% (inactive)
CC[n+]1c(C)sc2cc(C)ccc21 | 96.4% (inactive) | 103% (inactive) | 87.1% (inactive) | 116% (inactive) | 95.4% (inactive) | 50% | 138% (inactive) | -11.4% (inactive) | 106% (inactive) | 6% (inactive) | -14% (inactive) | -1.58% (inactive) | 102% (inactive) | 0.44 (active) | 15% (inactive) | -13.1% (inactive)
C[C@H]1C[C@H]2[C@@H]3CCC4=CC(=O)C=C[C@]4(C)[C@@]3(Cl)[C@@H](O)C[C@]2(C)[C@@]1(O)C(=O)CO | 101% (inactive) | 103% (inactive) | 106% (inactive) | 103% (inactive) | 98.8% (inactive) | 53.7% | 190% (inactive) | 4.42% (inactive) | 85.2% (inactive) | 2% (inactive) | -8.65% (inactive) | 4.84% (inactive) | 96.9% (inactive) | -0.24 (inactive) | 6% (inactive) | -9.89% (inactive)
COC(=O)C1=C(C)NC(C)=C(C(=O)OC)C1c1ccccc1[N+](=O)[O-] | 102% (inactive) | 104% (inactive) | 102% (inactive) | 108% (inactive) | 94.6% (inactive) | 53.9% | 186% (inactive) | 5.36% (inactive) | 93.7% (inactive) | -2% (inactive) | 34.7% (inactive) | -7.73% (inactive) | 104% (inactive) | -0.39 (inactive) | 12% (inactive) | -8.27% (inactive)
COc1cc(C2CC(=O)NC3=C2C(=O)CC(C)(C)C3)ccc1O (stereo not given) | 99.6% (inactive) | 99.9% (inactive) | 105% (inactive) | 100% (inactive) | 103% (inactive) | 61.3% | 141% (inactive) | 11.9% (inactive) | 98.7% (inactive) | 4% (inactive) | 22.3% (inactive) | -2.29% (inactive) | 96.5% (inactive) | -0.09 (inactive) | 4% (inactive) | 0% (inactive)
O=C(c1ccc(O)cc1)c1ccc(O)cc1O | 101% (inactive) | 108% (inactive) | 104% (inactive) | 101% (inactive) | 99.1% (inactive) | 59.2% | 122% (inactive) | 4.42% (inactive) | 95.7% (inactive) | 3% (inactive) | 45.5% (inactive) | -7.71% (inactive) | 96.9% (inactive) | 0.06 (inactive) | 6% (inactive) | 49.9% (active)
CCCCC1C(=O)N(c2ccccc2)N(c2ccccc2)C1=O | 98.1% (inactive) | 117% (inactive) | 101% (inactive) | 89.7% (inactive) | 97.5% (inactive) | 66% | 258% (inactive) | 3.55% (inactive) | 94.9% (inactive) | 0% (inactive) | 33.1% (inactive) | -1.74% (inactive) | 111% (inactive) | -0.06 (inactive) | 8% (inactive) | 17.2% (inactive)
Nc1ccc(N)c(C(=O)O)c1 | 100% (inactive) | 99.9% (inactive) | 110% (inactive) | 85.3% (inactive) | 90.3% (inactive) | 50% | 122% (inactive) | -3.04% (inactive) | 79% (inactive) | 92% (active) | 92.2% (active) | -0.99% (inactive) | 2.29% (active) | -0.24 (inactive) | 8% (inactive) | -5.05% (inactive)
Cn1c2ccccc2c2cc(/C=C(\NC(=O)c3ccccc3)C(=O)O)ccc21 | 95.6% (inactive) | 90.8% (inactive) | 106% (inactive) | 92.3% (inactive) | 95.7% (inactive) | 58% | 107% (inactive) | -9.57% (inactive) | 111% (inactive) | 3% (inactive) | -8.15% (inactive) | 1.01% (inactive) | 96.5% (inactive) | -0.43 (inactive) | 10% (inactive) | -14.7% (inactive)
O=[N+]([O-])c1cc(/C=N/n2cnnc2)ccc1N1CCCC1 | 100% (inactive) | 99.9% (inactive) | 97.9% (inactive) | 95.4% (inactive) | 101% (inactive) | 60.8% | 182% (inactive) | 10.9% (inactive) | 105% (inactive) | 6% (inactive) | 5.45% (inactive) | -0.97% (inactive) | 96.4% (inactive) | -0.43 (inactive) | 3% (inactive) | -8.27% (inactive)
O=C(CCCCC(=O)NC1CCCC1)NC1CCCC1 | 96.8% (inactive) | 102% (inactive) | 105% (inactive) | 95.4% (inactive) | 93.7% (inactive) | 53.7% | 181% (inactive) | 10% (inactive) | 103% (inactive) | 0% (inactive) | 3.46% (inactive) | 3.11% (inactive) | 102% (inactive) | 0.29 (inactive) | 6% (inactive) | -11.5% (inactive)
C/C=C/Cn1c(SC)nc2c1c(=O)[nH]c(=O)n2C | 102% (inactive) | 101% (inactive) | 95.9% (inactive) | 93.3% (inactive) | 93.4% (inactive) | 59% | 124% (inactive) | 3.49% (inactive) | 97.4% (inactive) | 0% (inactive) | 34.4% (inactive) | 1.09% (inactive) | 103% (inactive) | 0.78 (active) | 0% (inactive) | -14.7% (inactive)
Cc1ccc2c(c1)c1c3n2CCCNC3CCC1 (stereo not given) | 103% (inactive) | 106% (inactive) | 107% (inactive) | 95.4% (inactive) | 94% (inactive) | 63.9% | 229% (inactive) | 10% (inactive) | 85.7% (inactive) | -4% (inactive) | -3% (inactive) | 3.62% (inactive) | 111% (inactive) | -0.05 (inactive) | 9% (inactive) | -3.43% (inactive)
CCn1cc(C(=O)O)c(=O)c2cnc(N3CCNCC3)nc21 | 99.1% (inactive) | 99.9% (inactive) | 104% (inactive) | 91.3% (inactive) | 99.7% (inactive) | 61% | 164% (inactive) | 7.22% (inactive) | 85.2% (inactive) | 0% (inactive) | 32.7% (inactive) | -7.56% (inactive) | 99% (inactive) | -0.31 (inactive) | 6% (inactive) | -19.6% (inactive)
CC(=O)NC1C(OCCOc2ccc(Cl)cc2Cl)OC(COC(C)=O)C(OC(C)=O)C1OC(C)=O (stereo not given) | 103% (inactive) | 102% (inactive) | 108% (inactive) | 91.3% (inactive) | 94.5% (inactive) | 55.1% | 168% (inactive) | 16.6% (inactive) | 108% (inactive) | 3% (inactive) | 8.3% (inactive) | -6.83% (inactive) | 101% (inactive) | -0.2 (inactive) | 9% (inactive) | 20.8% (inactive)
CC(C)Cc1ccc(C(C)C(=O)Nc2ccc(O)cc2)cc1 (stereo not given) | 103% (inactive) | 105% (inactive) | 107% (inactive) | 106% (inactive) | 99.7% (inactive) | 58.6% | 178% (inactive) | 13.8% (inactive) | 110% (inactive) | 2% (inactive) | 33.6% (inactive) | -13.1% (inactive) | 105% (inactive) | 0.14 (inactive) | 1% (inactive) | 0% (inactive)
c1cc2c(cc1C1CCCCC1)c1c3n2CCN=C3CCC1 | 98.1% (inactive) | 107% (inactive) | 99.8% (inactive) | 99.4% (inactive) | 93.1% (inactive) | 57.1% | 224% (inactive) | -9.57% (inactive) | 98.8% (inactive) | -9% (inactive) | -7.03% (inactive) | -0.63% (inactive) | 114% (inactive) | 0.03 (inactive) | -1% (inactive) | -9.89% (inactive)
CC(NC(=O)c1ccc(OC2CCN(Cc3ccccn3)CC2)cc1)c1ccccc1 (stereo not given) | 106% (inactive) | 102% (inactive) | 105% (inactive) | 99.4% (inactive) | 100% (inactive) | 59.3% | 110% (inactive) | 14.7% (inactive) | 93.3% (inactive) | -2% (inactive) | 32.2% (inactive) | -10.2% (inactive) | 102% (inactive) | -0.31 (inactive) | 6% (inactive) | 0% (inactive)
COc1ccc(C2N3CC4(C)CN2CC(C)(C3)C4)cc1OC (stereo not given) | 103% (inactive) | 99.9% (inactive) | 107% (inactive) | 87.3% (inactive) | 107% (inactive) | 52.7% | 177% (inactive) | -0.24% (inactive) | 96.9% (inactive) | 1% (inactive) | 9.79% (inactive) | 2.37% (inactive) | 99% (inactive) | -0.09 (inactive) | 6% (inactive) | -13.1% (inactive)
COc1ccc(C2NC(=O)c3ccccc3N2)cc1OC (stereo not given) | 98.8% (inactive) | 99.9% (inactive) | 96.9% (inactive) | 94.3% (inactive) | 92.2% (inactive) | 64.4% | 117% (inactive) | 10.9% (inactive) | 108% (inactive) | 5% (inactive) | 3.03% (inactive) | 1.73% (inactive) | 95.1% (inactive) | 0.06 (inactive) | 11% (inactive) | -3.43% (inactive)
